The values that follow come from ChEMBL document CHEMBL3988442, “University of Dundee, Small-Polar-MMV Screening Library” (2021).

The first assay has as its target T1, Aspartate--tRNA(Asp/Asn) ligase (Mycobacterium tuberculosis (strain ATCC 25618 / H37Rv)) (UniProt P9WFW3). Note: in the data most compounds retested in dose-response had high values.
T1 sequence (whole entry): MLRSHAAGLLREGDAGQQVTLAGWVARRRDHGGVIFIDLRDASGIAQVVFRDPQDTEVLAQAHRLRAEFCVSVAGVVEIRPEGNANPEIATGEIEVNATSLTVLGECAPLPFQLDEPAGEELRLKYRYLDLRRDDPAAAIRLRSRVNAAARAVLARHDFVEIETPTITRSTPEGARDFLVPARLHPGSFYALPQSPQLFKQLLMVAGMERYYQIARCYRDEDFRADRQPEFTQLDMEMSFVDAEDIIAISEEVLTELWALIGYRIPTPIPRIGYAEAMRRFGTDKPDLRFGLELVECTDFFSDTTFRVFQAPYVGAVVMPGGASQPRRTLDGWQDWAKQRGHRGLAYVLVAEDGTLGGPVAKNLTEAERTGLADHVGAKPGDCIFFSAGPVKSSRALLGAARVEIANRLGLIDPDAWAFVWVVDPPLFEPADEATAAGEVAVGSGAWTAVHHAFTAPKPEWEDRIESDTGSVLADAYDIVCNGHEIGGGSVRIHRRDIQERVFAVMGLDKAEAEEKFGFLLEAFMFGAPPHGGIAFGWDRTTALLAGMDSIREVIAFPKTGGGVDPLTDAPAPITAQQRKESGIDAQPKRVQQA
As to the kind of experiment: Assay for Asp RNA synthetase-1 from Mycobacterium tuberculosis. Type of assay: functional. Also on record: scale not given: direction of the effect not stated beside the values. The conditions noted are these: 30 µM.
With `Cc1cc(-c2cnc(N3CCCC(C)C3)nc2-c2cccnc2C)on1` (stereo not given), the Percent Effect stood at 7.13%.
Consider `O=C(NCCn1ccc(-c2ccncc2)n1)c1ccncc1`, for which the Percent Effect came to 1.52%.
On the same count and under the same terms, in the case of `FC(F)(F)c1nc(NC2CCCC2)c2ccccc2n1` it was 0.562%; in that of `CCN1CC2(CC1=O)CN(Cc1cnn(C)c1)CCN(C(=O)C(C)C)C2` (stereo not given), -1.53%; in that of `CC(C)c1ccc(OCCC(=O)N2CCC(CC(N)=O)CC2)cc1`, -0.478%.
On the same count and under the same terms, in the case of `N#CC1CCCN(c2nc(-c3ccccc3)nc3c2CCNCC3)C1` (stereo not given) it was 0.524%; in that of `O=C(c1cccs1)N1CCC2(C1)c1ccccc1S(=O)(=O)N2CC1CC1` (stereo not given), -6.49%; in that of `CCc1nc(CN2CCCN(C(=O)CCSC)CC2)cs1`, -2.35%.
The same measure, in the same setting: next, `COC(=O)N1CCCC(C(=O)NCc2cc3cccc(OC)c3o2)C1` (stereo not given): -0.457%.
Take `CCOCC1CN(C(=O)C2=CCCC2)Cc2cnn(CC)c21` (stereo not given): the Percent Effect was -0.107%.
On the same count and under the same terms, in the case of `CC(C)Oc1ncccc1CNC(=O)C1CCCN(C(=O)C2CC2)C1` (stereo not given) it was -4.79%; in that of `O=C1CCCc2cc(-c3csc(CCN4CCOC4=O)n3)ccc2N1`, -6.83%.
Still for that read-out and setting: next, `O=C(Nc1ccc(CCN2CCC(O)CC2)cc1)C1CCOCC1`: -1.86%; `CN1CC(=O)N(c2cnn(C)c2)CC12CCN(C(=O)c1ccsc1)C2` (stereo not given): 0.595%; `CCN1CCC(NC(=O)CN2CCCC2Cn2nc(C)cc2C)CC1` (stereo not given): -0.781%.
The same measure, in the same setting: in the case of `CCn1ccnc1CN1CCN(C(C)C(=O)NC2CCCCC2)CC1` (stereo not given) it was -1.01%.
As for `Cc1cc(C(=O)N2CC[C@@H]3CN(c4ncccn4)CCO[C@@H]3C2)c(C)o1`, the Percent Effect was determined as 7.23%.
Regarding `O=C(Cc1cccs1)N1C[C@@H]2COC[C@]2(COc2cccnc2)C1`, the Percent Effect is -6.32%.
Still for that read-out and setting: in the case of `CCN(CC)C(=O)c1nnc2ccc(N3CCOCC3)cc2n1` it was -5.17%; in that of `Cn1cc(C(=O)N2CCC(Cc3nccs3)CC2)cn1`, 2.4%.

The next assay has as its target Shiga toxin 2 (Escherichia coli O157:H7) (UniProt P09385+P09386). As to the kind of experiment: E. coli 0.157:H7 Shiga Toxin SOP - stx2 screening assay. Type of assay: functional. Also on record: scale not given: direction of the effect not stated beside the values. The conditions noted are these: 30 µM.
Consider `CCOC(CC)C(=O)NCc1ccnc(Oc2ccc(F)cc2)c1` (stereo not given), for which the Percent Effect was determined as 5.28%.
Same read-out and setting: in the case of `Cc1cn2c(n1)CCC(NC(=O)c1cc(Br)cn1C)C2` (stereo not given) it was -34.8%.
On the same count and under the same terms, next, `Cc1noc(C(C)C)c1C(=O)NS(=O)(=O)c1ccc(Cl)cc1`: 13.7%; `CC(=O)c1ccc(N2CCC(CO)(CCOc3ccccc3)CC2)nc1`: -31.2%; `Cc1cc(C)c2nc(CN3CCOC(CCO)C3)cc(O)c2c1` (stereo not given): -15.7%.
The same measure, in the same setting: in the case of `COc1cnc(C2(O)CCN(C(=O)c3ccncc3)CC2)c(OC)n1` it was -1.51%.
As for `COCc1cccc(NS(=O)(=O)c2cc(C(=O)O)cs2)c1`, the Percent Effect is -27.7%.
The same measure, in the same setting: in the case of `Cc1cccc(COC[C@@H]2CC[C@H]3[C@H](CCN3Cc3ccco3)O2)n1` it was -16.8%.
The same measure, in the same setting: in the case of `COCCNC(=O)NCc1ccc(OC(C)C)c(F)c1` it was 29.6%; in that of `Cc1cnc(CN(C)C2CCN(CC(=O)N(C)c3nccs3)C2)o1` (stereo not given), -15.8%.
`O=C(C1CC=CC1)N1CCC2(CC1)CN(Cc1ccccn1)CCO2`: the Percent Effect came out at 3.35%.
Still for that read-out and setting: in the case of `CCCC(C)(C)NC(=O)c1ccc(CC2CC(=O)NC2=O)cc1` (stereo not given) it was -9.64%; in that of `CN(Cc1nccs1)c1nc(-c2ccccn2)nc2c1CCNCC2`, -12.4%; in that of `Cn1cc(CNCCn2cccn2)c(-c2cccnc2)n1`, -0.247%.
On the same count and under the same terms, next, `COc1ccnc(N2CCN(C(=O)CN3CCCC3=O)CC2)n1`: 13.5%; `CCN1CCC(NC(=O)CN2CCCCC2Cn2cc(C)cn2)CC1` (stereo not given): -21.7%; `COC(=O)c1ccc(N2CCN(CCC(=O)NC(N)=O)C(C)C2)cc1` (stereo not given): 25.6%.
The same measure, in the same setting: in the case of `COc1cc(C)nc(N2CCN(C(=O)CCc3cscn3)CC2)n1` it was -10.1%.
As to `COCC(=O)N(C)Cc1ccc(Cl)c(Cl)c1`, the Percent Effect was 2.03%.
`COc1cccc(CNC(=O)CN2CCCCC2Cn2cccn2)c1` (stereo not given): the Percent Effect worked out at 20.3%.
Still for that read-out and setting: in the case of `Cc1cc(-c2cnc(N3CCCC(C)C3)nc2-c2cccnc2C)on1` (stereo not given) it was -30.1%.
Still for that read-out and setting: in the case of `O=C(NCCn1ccc(-c2ccncc2)n1)c1ccncc1` it was -65.9%.
As for `FC(F)(F)c1nc(NC2CCCC2)c2ccccc2n1`, the Percent Effect is -0.0663%.
Turning to `CCN1CC2(CC1=O)CN(Cc1cnn(C)c1)CCN(C(=O)C(C)C)C2` (stereo not given), the Percent Effect was -10.1%.
Same read-out and setting: next, `CC(C)c1ccc(OCCC(=O)N2CCC(CC(N)=O)CC2)cc1`: 29.9%.
On to `N#CC1CCCN(c2nc(-c3ccccc3)nc3c2CCNCC3)C1` (stereo not given), for which the Percent Effect was -18.1%.
Same read-out and setting: in the case of `O=C(c1cccs1)N1CCC2(C1)c1ccccc1S(=O)(=O)N2CC1CC1` (stereo not given) it was 6.62%; in that of `CCc1nc(CN2CCCN(C(=O)CCSC)CC2)cs1`, -65.7%.
Still for that read-out and setting: next, `COC(=O)N1CCCC(C(=O)NCc2cc3cccc(OC)c3o2)C1` (stereo not given): 14.7%.
Same read-out and setting: next, `CCOCC1CN(C(=O)C2=CCCC2)Cc2cnn(CC)c21` (stereo not given): 3.46%; `CC(C)Oc1ncccc1CNC(=O)C1CCCN(C(=O)C2CC2)C1` (stereo not given): 33.3%; `O=C1CCCc2cc(-c3csc(CCN4CCOC4=O)n3)ccc2N1`: -35.7%.
In the case of `O=C(Nc1ccc(CCN2CCC(O)CC2)cc1)C1CCOCC1`, the Percent Effect is -38.6%.
Still for that read-out and setting: in the case of `CN1CC(=O)N(c2cnn(C)c2)CC12CCN(C(=O)c1ccsc1)C2` (stereo not given) it was -1.99%; in that of `CCN1CCC(NC(=O)CN2CCCC2Cn2nc(C)cc2C)CC1` (stereo not given), 17.1%.
As to `CCn1ccnc1CN1CCN(C(C)C(=O)NC2CCCCC2)CC1` (stereo not given), the Percent Effect came out at 22%.
On the same count and under the same terms, in the case of `Cc1cc(C(=O)N2CC[C@@H]3CN(c4ncccn4)CCO[C@@H]3C2)c(C)o1` it was -7.5%; in that of `O=C(Cc1cccs1)N1C[C@@H]2COC[C@]2(COc2cccnc2)C1`, -1.18%.
Consider `CCN(CC)C(=O)c1nnc2ccc(N3CCOCC3)cc2n1`, for which the Percent Effect was -18.6%.
On the same count and under the same terms, next, `Cn1cc(C(=O)N2CCC(Cc3nccs3)CC2)cn1`: 59.9%.
